SARS PLpro yeast – blocks SARS-CoV papain-like protease in a yeast assay; S. cerevisiae expressing SARS-CoV PLpro, growth rescue; Potency, µM (doses to about 32.9 µM), for the others: at the top dose activity, positive = growth rescue, usual class: activators; hit rate 0.19% among 330,000; calls by dose curve; note: potency is the fitted concentration of half-maximal effect; 0% is about no effect; nearly all actives have a fitted effect of over 55% in size
Pf growth 96h – P. falciparum growth inhibition at 96 hours. AID 504834. P. falciparum luciferase reporter growth, 96 h. Potency, µM (highest dose often 28.7 µM), inactives show at the top dose activity change, negative = inhibition, actives largely listed as inhibitors. hit rate 6.9% among 320,000; note: potency is the fitted concentration of half-maximal effect; % is set by controls: 0 for no effect and ±100 for the full control effect
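Two-generation exposure (96 h) targets delayed-death phenotype. Reporter parasites carrying integrated firefly luciferase, in red cells at 2% hematocrit and 0.05% parasitemia final, kept at 37 C, 5% CO2; luminescence loss indicates inhibition.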
Shiga inhibitor – inhibitors of Shiga toxin in Vero cells. Vero cells, Shiga toxin protein synthesis inhibition reporter. inhibition, % at 38.7 µM. hit rate 9.2% among 290,000; in the data active = inhibition mostly above about 28%, no sharp cut-off; inactive = mostly below about 43%; note: 0% is about no effect
Pf growth 48h – inhibits P. falciparum growth in the first generation, 48 h; AID 504832; P. falciparum luciferase growth in erythrocytes, 48 h; hit rate 5.9% among 310,000; Potency, µM (doses to about 28.7 µM), inactives show at the top dose activity change, negative = inhibition, usual class: inhibitors; note: potency is the fitted concentration of half-maximal effect; % is set by controls: 0 for no effect and ±100 for the full control effect
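Read-out is firefly luciferase luminescence from an integrated reporter in P. falciparum, so falling signal marks reduced parasite growth. Infected erythrocytes were at 2% hematocrit and 0.1% parasitemia (final) in Albumax-supplemented RPMI 1640.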
CHX counter – affects cycloheximide protein synthesis inhibition readout, counter-screen; cell reporter, cycloheximide protein synthesis inhibition counterscreen; max response, %; hit rate 12% among 300,000; in the data active = max response mostly above about 13%, no sharp cut-off; inactive = mostly below about 14%; note: read at 38.3 µM for the half of the compounds with a filed dose; 0% is about no effect
AMA1 RON2 block – inhibitors of Plasmodium falciparum AMA1-RON2 interaction; AlphaScreen AMA1-biotinylated RON2 peptide binding; hit rate 0.2% among 360,000; Potency, µM (top dose mostly 58.2 µM), inactives show at the highest dose activity change, negative = inhibition, most hits filed as inhibitors; AID 720542;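 note: potency is the fitted concentration of half-maximal effect; 0% = vehicle wells and -100% = peptide control; nearly all actives have a fitted effect of over 45% in size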
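AMA1 (3D7) with his tag at 25 nM final met compounds first, then biotinylated RON2 peptide at 25 nM; detection used donor plus acceptor beads, 10 µg/mL apiece, read by AlphaScreen after 30 min at room temperature.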
Starred values were filed as active, the others as inactive; ? = inconclusive; / = no result given; [ ] = remark or other dose. Compounds with a hit are over-represented: about 19% of the library has one in this group of screens. Unless noted, calls come from the whole dose curve; as a rule, active = well fitted curve in the direction sought with a large enough effect; inconclusive = small, poorly fitted or top-dose-only effect, or another doubt; inactive = no such curve, though single readings can be large; an effect the other way counts as inactive or inconclusive.

SMILES	SARS PLpro yeast	Pf growth 96h	Shiga inhibitor	Pf growth 48h	CHX counter	AMA1 RON2 block
CCOC(=O)N1CCc2c(sc3c2c(=O)n(Cc2ccccc2)c(=O)n3Cc2ccccc2F)C1	-5%	?	-10	2.6µM*	-1	-14%
O=C(NNC(=O)c1ccccc1)C(=O)N1CCCCC1	1%	0%	15	20%	-2	12%
COc1cc2c(cc1OC)CN(Cc1nc3ccsc3c(=O)[nH]1)CC2	4%	192%	5	-21%	3	94%
O=C(COC(=O)COc1ccc(Br)cc1)NC1CCS(=O)(=O)C1 (stereo unspecified)	/	/	/	/	/	-9%
CCCC(=O)Nc1ccc2oc(-c3ccc(OC)c(Br)c3)nc2c1	-2%	?	65	?	22*	6%
COc1ccc(OC)c(NC2c3ccccc3C(=O)N2Cc2ccc3c(c2)OCO3)c1 (stereo unspecified)	-9%	?	-10	/	-8	16µM*
C=Cn1ccnc1P(=S)(c1ccn(C)c1)c1nccn1C=C	-6%	7.4µM*	17	-1%	-4	9%
O=C(CNc1cccc(S(=O)(=O)N2CCCC2)c1)Nc1cccc(Br)c1	2%	4.1µM*	/	5.2µM*	/	-6%
CCOc1cc(/C=C2\COc3ccccc3C2=O)ccc1OCC(=O)N(C)C	-10%	?	-6	15µM*	-3	3%
O=C(Nc1nnc(-c2ccccc2)o1)Nc1ccccc1Cl	2%	?	17	36%	15*	-6%
COc1ccc(CCC(=O)NCC23CC4CC(CC(C4)C2)C3)cc1	-3%	-10%	-19	-10%	15*	3%
COc1cccc(NC(=O)Nc2ccccc2Br)c1	-2%	19%[5.75 µM]	74*	133%	53*	13%
CC(=O)Nc1cnc(-c2ccc3c(c2)OCO3)cn1	/	/	/	/	/	-3%
O=C(C1CCCCC1)N1C[C@H](n2cc(C3CC3)nn2)[C@@H](O)C[C@@H]1c1ccccc1	/	/	/	/	/	10%
CCCCCCCCN1C(=O)[C@H](CC(=O)NCCCOCCCC)C[C@@]2(C(=O)OC)CC(C)(C)CC=C12	/	/	/	/	/	-3%
CC1=CC(=C(C#N)C#N)c2ccccc2N1C	1%	13%	-7	12µM*	-5	0%
O=C(CNC(=O)c1ccccc1)OCc1cc(=O)n2cc(Br)ccc2n1	15%	11%	-11	-14%	1	-8%
O=C(Cn1ncc(N2CCOCC2)c(Br)c1=O)c1ccc(Cl)cc1	1%	40%	80*	53%	35*	14%
CCC(CC)C(C(=O)NCc1ccccc1)N1CCN(CCN2CCOCC2)CC1 (stereo unspecified)	/	/	/	/	/	35%
CCC1CCCCN1C(=O)COC(=O)c1cc(=O)[nH]c2ccccc12 (stereo unspecified)	1%	/	/	/	/	-6%[11.6 µM]
COc1cccc(O)c1CN1CCCC(C(=O)c2cccc(C(F)(F)F)c2)C1 (stereo unspecified)	-2%	?	-3	2.9µM*	8	?
COc1ccc(NC(=O)Cn2c3ccc(OC)cc3c3nc4n(c(=O)c32)CCS4)cc1	14%	54%	15	-1%	7	6%
N#CCc1c(C#N)c(N)nc(N2CCN(S(=O)(=O)c3ccccc3F)CC2)c1C#N	?	?	5	?	3	20%
COc1ccc(NC(=O)CN2CCN(S(=O)(=O)N3CCCCCC3)CC2)cc1	0%	57%	-8	-10%	-7	-2%
CCCCn1c(CCc2ccccc2)nc2cc3[nH]c(=O)c(C(C)C)nc3cc21	-1%	2.6µM*	-3	3.7µM*	-4	4%
O=C1/C(=C/c2cccs2)SC(=S)N1c1ccccc1	2%	30%	36	10%	-3	-1%
CN1CCN(C(=O)c2cc(Cl)ccc2NC(=O)c2ccc(Cl)cc2Cl)CC1	-4%	?	-4	-12%	-4	6%
Cc1nc(C(=O)NNC(=O)c2c(-c3c(Cl)cccc3Cl)noc2C)cs1	-2%	?	-10	?	-1	127%
